Shown are actives, neighbours in structure and some others; about 2.4% of the full set was active somewhere.
POLH inh: qHTS for Inhibitors of Polymerase Eta; DNA polymerase eta (Homo sapiens), Q9Y253; recombinant Pol eta, fluorescent DNA replication assay; Potency, µM (top dose mostly 114 µM), usual class: inhibitors; actives 1.2% (n = 390,000)
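Pol eta at 10 nM preincubated with compounds 15 min at room temperature; reaction started with fluorescent substrate (50 nM final) and read kinetically at 0 and 10 min.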
Pol iota inh: qHTS for Inhibitors of Polymerase Iota; Potency, µM (titrated, usually from 115 µM), actives largely listed as inhibitors; actives 1% (n = 390,000); DNA polymerase iota (Homo sapiens), Q9UNA4; Pol iota fluorescent replication assay, 10 min
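Pol iota at 10 nM preincubated 15 min with compounds at room temperature; reaction started with fluorescent substrate, 50 nM final. Fluorescence read kinetically at 0 and 10 min; buffer-only wells as negative control.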
FEN1 inh-1: qHTS Assay for the Inhibitors of Human Flap endonuclease 1 (FEN1); P39748; Recombinant FEN1 flap cleavage, fluorescence, 15 min; Potency, µM (series often up to 114 µM), hits mostly inhibitors; actives 0.35% (n = 390,000); AID 588795, 2011; also: nearly all actives have a fitted effect of over 65% in size
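FEN1 at 10 nM, compound pretreatment for 15 min (room temperature), 50 nM final substrate to initiate; endpoint reads at 0 and 15 min; DMSO-only plates used as vehicle background.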
WRN helicase inh-1: qHTS for Inhibitors of WRN Helicase | Potency, µM (top dose mostly 114 µM), hits mostly inhibitors | Bifunctional 3'-5' exonuclease/ATP-dependent helicase WRN (Homo sapiens), Q14191 | actives 0.46% (n = 360,000) | WRN helicase unwinding, fluorescent forked duplex, kinetic; also: nearly all actives have a fitted effect of over 55% in size
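Kinetic fluorescence helicase assay: unwinding of a quenched forked DNA duplex (100 nM final) with 2 mM ATP final raises red fluorescence (525/598 nm). Compounds sat 15 min at room temperature with 20 nM WRN beforehand.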
Pol beta inh: qHTS Assay for Inhibitors of DNA Polymerase Beta; Potency, µM (top dose mostly 114 µM), hits mostly inhibitors; Pol beta primer extension/strand displacement, fluorescence kinetic; P06746; actives 1.3% (n = 340,000)
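Kinetic readout of DNA synthesis with strand displacement by Pol beta. Compound and 10 nM enzyme sit 15 min at room temperature; 50 nM substrate starts the reaction, read immediately and at 10 min.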
POLK inh: qHTS for Inhibitors of Polymerase Kappa. DNA polymerase kappa (Homo sapiens), Q9UBT6. AID 588579, 2011. purified Pol kappa, fluorescent DNA synthesis assay, 10 min. Potency, µM (doses to about 107 µM), hits mostly inhibitors. actives 0.53% (n = 400,000)
Target sequence (Q9UBT6 whole entry, looked up): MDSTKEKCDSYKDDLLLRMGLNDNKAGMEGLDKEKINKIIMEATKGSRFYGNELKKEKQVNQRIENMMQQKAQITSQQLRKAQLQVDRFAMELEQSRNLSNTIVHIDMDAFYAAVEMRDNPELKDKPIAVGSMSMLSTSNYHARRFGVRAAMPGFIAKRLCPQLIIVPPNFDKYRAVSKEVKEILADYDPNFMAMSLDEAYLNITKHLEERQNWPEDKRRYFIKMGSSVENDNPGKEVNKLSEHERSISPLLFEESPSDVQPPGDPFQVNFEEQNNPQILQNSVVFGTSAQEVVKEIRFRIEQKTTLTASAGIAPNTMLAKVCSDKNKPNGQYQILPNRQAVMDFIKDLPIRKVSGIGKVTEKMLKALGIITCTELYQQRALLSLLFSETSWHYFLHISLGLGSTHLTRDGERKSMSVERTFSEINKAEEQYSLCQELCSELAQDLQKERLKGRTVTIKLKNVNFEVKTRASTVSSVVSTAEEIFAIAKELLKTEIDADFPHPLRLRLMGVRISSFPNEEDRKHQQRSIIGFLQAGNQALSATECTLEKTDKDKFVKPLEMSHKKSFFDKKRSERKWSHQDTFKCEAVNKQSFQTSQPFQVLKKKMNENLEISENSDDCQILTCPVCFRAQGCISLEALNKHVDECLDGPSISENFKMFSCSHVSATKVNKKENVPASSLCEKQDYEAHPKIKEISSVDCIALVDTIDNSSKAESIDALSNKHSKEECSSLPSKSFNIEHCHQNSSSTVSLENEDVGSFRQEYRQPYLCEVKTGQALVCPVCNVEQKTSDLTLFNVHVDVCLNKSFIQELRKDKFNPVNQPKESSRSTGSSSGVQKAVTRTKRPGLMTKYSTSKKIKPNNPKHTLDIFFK
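Kinetic fluorescence screen: compound preincubated 15 min RT with 10 nM enzyme; 50 nM substrate (final) initiates; reads at 0/10 min.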
FEN1 inh-2: qHTS Assay for the Inhibitors of FEN1: Confirmatory Assay for Cherry-picked Compounds; shares compounds with FEN1 inh-1; FEN1 flap cleavage, TAMRA/BHQ2 fluorogenic DNA substrate; Potency, µM, hits mostly inhibitors; actives 79% (n = 880); AID 720498, 2013; also: nearly all actives have a fitted effect of over 60% in size
WRN helicase inh-2: qHTS for Inhibitors of WRN Helicase: Confirmatory Assay for Cherry-picked Compounds | actives 63% (n = 610) | shares compounds with WRN helicase inh-1 | Potency, µM (doses to about 57.1 µM), hits mostly inhibitors | AID 720497, 2013 | WRN helicase DNA unwinding, fluorescence kinetic; also: nearly all actives have a fitted effect of over 65% in size
TO displacement: qHTS for Inhibitors of WRN Helicase: Thiazole Orange DNA Binding Counterscreen | shares compounds with WRN helicase inh-1 | Potency, µM (doses to about 57.1 µM), actives largely listed as inhibitors | actives 10% (n = 610) | thiazole orange DNA binding displacement, fluorescence;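 also: drop in dye fluorescence marks compound binding to DNA; nearly all actives have a fitted effect of over 60% in size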
BLM counter: qHTS for Inhibitors of WRN Helicase: BLM Helicase Counterscreen for WRN Inhibitors; AID 720503, 2013; shares compounds with WRN helicase inh-1; actives 60% (n = 610); Recombinant BLM helicase DNA unwinding, red fluorescence; Potency, µM (series often up to 57.1 µM), usual class: inhibitors; also: nearly all actives have a fitted effect of over 60% in size
Numbers stand for hits; [ ] = remark or other dose. Calls follow the shape of the dose curve; as a rule, active = well fitted curve in the direction sought with a large enough effect; inconclusive = small, poorly fitted or top-dose-only effect, or another doubt; inactive = no such curve, though single readings can be large; an effect the other way counts as inactive or inconclusive.

How did CN(C)CCOC(=O)c1ccc2[nH]c3c(c2c1)CSCC3 do in these assays?
POLH inh: inactive; Pol iota inh: inactive; FEN1 inh-1: 50µM; WRN helicase inh-1: inactive[11.6 µM]; Pol beta inh: inactive; POLK inh: inactive; FEN1 inh-2: 85

Results for CCc1ccc2oc(-c3ccc(C)c(NC(=O)COc4ccccc4Cl)c3)nc2c1 ?
Pol iota inh: inactive; FEN1 inh-1: inactive; POLK inh: inactive

How did Cc1nc([N+](=O)[O-])cn1CC(=O)c1ccc2c(c1)OCCCO2 do in these assays?
Pol iota inh: inactive; FEN1 inh-1: inactive; POLK inh: inactive

Results for COc1cccc(Cc2nc3ccccc3nc2SCC(=O)N2CCCc3ccccc32)c1 ?
POLH inh: inactive; Pol iota inh: inactive; FEN1 inh-1: inactive; Pol beta inh: inconclusive; POLK inh: inactive

How did COc1ccc(OC)c(Nc2nc(NCCO)c3ccccc3n2)c1 do in these assays?
POLH inh: inconclusive; Pol iota inh: inactive; FEN1 inh-1: inconclusive; WRN helicase inh-1: inactive; Pol beta inh: inconclusive; POLK inh: inactive; FEN1 inh-2: inconclusive

Results for COc1cc(/C=C/C(=O)O)ccc1S(=O)(=O)N1CCCc2ccccc21 ?
POLH inh: inactive; Pol iota inh: inactive; FEN1 inh-1: inactive; WRN helicase inh-1: inactive; Pol beta inh: inactive; POLK inh: inactive

How did O=c1[nH]c2cnn(-c3ccccc3)c2c(=O)n1O do in these assays?
POLH inh: inconclusive; Pol iota inh: inactive; FEN1 inh-1: 0.5µM; WRN helicase inh-1: inactive[11.6 µM]; POLK inh: inactive; FEN1 inh-2: 21

Results for C[C@H]1O[C@@H](n2cc(F)c(=O)[nH]c2=O)[C@H](O)[C@H]1O ?
FEN1 inh-1: inactive; POLK inh: inactive

What do the screens show for `O=C(O)CNS(=O)(=O)Cc1ccccc1`?
POLH inh: inactive; Pol iota inh: inactive; FEN1 inh-1: inactive; WRN helicase inh-1: inactive; Pol beta inh: inactive; POLK inh: inactive

How did Brc1cccc[n+]1Cc1ccccc1C[n+]1ccccc1Br do in these assays?
Pol iota inh: inactive; FEN1 inh-1: inactive; POLK inh: inactive

What do the screens show for `CC[C@H](C)[C@H](NC(=O)CNC(=O)[C@H](CCCNC(=N)N)NC(=O)[C@H](CO)NC(=O)[C@H](C)NC(=O)[C@H](Cc1ccc(O)cc1)NC(=O)[C@H](Cc1c[nH]c2ccccc12)NC(=O)[C@H](C)NC(=O)[C@@H]1CCCN1C(=O)[C@H](CC(N)=O)NC(=O)[C@@H](NC(=O)[C@H](CC(=O)O)NC(=O)[C@@H]1CCCN1C(=O)[C@@H](N)[C@@H](C)O)[C@@H](C)CC)C(=O)N[C@@H](CCCNC(=N)N)C(=O)N1CCC[C@H]1C(=O)N[C@H](C(=O)NCC(=O)N[C@@H](CCCNC(=N)N)C(=O)N[C@@H](Cc1ccccc1)C(N)=O)C(C)C`?
POLK inh: inactive[12 µM]

Results for CCN(CC)CCNc1cccc2sc3ccccc3c(=O)c12 ?
POLH inh: inactive; WRN helicase inh-1: inactive

Results for Cc1cccc(/C(N)=N/OC(=O)c2ccoc2C)c1 ?
POLH inh: inactive; Pol iota inh: inactive; FEN1 inh-1: inactive; WRN helicase inh-1: inactive; Pol beta inh: inactive; POLK inh: inactive

Results for Cc1nc(NC(=O)CSc2ccc(-c3nc4ccccc4[nH]3)cn2)sc1C ?
POLH inh: inactive; Pol iota inh: inactive; FEN1 inh-1: inactive; WRN helicase inh-1: inactive; Pol beta inh: inactive; POLK inh: inactive

How did Cc1ccc(C)c(NC(=O)Cc2ccc(S(=O)(=O)N3CCCCC3)s2)c1 do in these assays?
POLH inh: inconclusive; Pol iota inh: inactive; FEN1 inh-1: inactive; WRN helicase inh-1: inactive; Pol beta inh: inactive; POLK inh: inactive

What do the screens show for `Cc1ccc(NC(=O)Cn2nnc(C(=O)NCCc3ccccc3)c2N)c(C)c1`?
POLH inh: inconclusive; Pol iota inh: inconclusive; FEN1 inh-1: inactive; WRN helicase inh-1: inactive; Pol beta inh: inactive; POLK inh: inactive

Results for O=C(NCc1cccnc1)[C@@H]1CC=C[C@@H]2CCN(C3CCCCC3)C(=O)[C@@H]21 ?
Pol iota inh: inactive; FEN1 inh-1: inactive; POLK inh: inactive

How did CCOC(=O)C1CCNC(=O)C1=O (stereo not drawn) do in these assays?
POLH inh: inconclusive; Pol iota inh: inactive; FEN1 inh-1: 20µM; WRN helicase inh-1: inactive; POLK inh: inactive; FEN1 inh-2: 21

Results for CCCN(CCC)CCCNC(=O)c1cc2c(-c3ccc(OC)c(OC)c3)nn(C)c2s1 ?
POLH inh: inconclusive; Pol iota inh: inconclusive; FEN1 inh-1: 28µM; WRN helicase inh-1: inactive[11.6 µM]; Pol beta inh: 40µM; POLK inh: inconclusive; FEN1 inh-2: 27; WRN helicase inh-2: 19µM; TO displacement: inactive; BLM counter: inconclusive

How did CC(CNC(=O)C1CCN(Cc2cc3ccccc3n2Cc2ccccc2)CC1)c1ccccc1 (stereo not drawn) do in these assays?
POLH inh: inactive; Pol iota inh: inactive; FEN1 inh-1: inactive; Pol beta inh: inactive; POLK inh: inactive

How did CC(=O)Nc1sc2c(c1-c1ccc3nc[nH]c3c1)CCNC2 do in these assays?
FEN1 inh-2: 38
